# Experimental data reported in PubChem BioAssay.
# Values without a mark were called inactive. Activity calls are given as the source filed them.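 The calls were made as follows: active = normalized viability below 100% at a tested concentration; inactive = the rest.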
# Experiment: drug combination growth inhibition, ovarian cancer – cell-based, oncology-focused library, rucaparib conditional, profiling panel (AID 1508598)
# Settings: patient-derived ovarian cancer cells, CellTiter-Glo viability, 144 h; at 0.000305 µM; OCI-C5x cells; without rucaparib; hits give low values
row,SMILES,viability
1,CNC(=O)c1ccc(N2C(=S)N(c3ccc(C#N)c(C(F)(F)F)c3)C(=O)C2(C)C)cc1F,85.9% (active)
2,Cn1cncc1[C@@](N)(c1ccc(Cl)cc1)c1ccc2c(c1)c(-c1cccc(Cl)c1)cc(=O)n2C,115%
3,O=C(O)c1ccc2c(c1)nc(Nc1cccc(Cl)c1)c1ccncc12,125%
4,CC(C)C[C@H](NC(=O)CNC(=O)c1cc(Cl)ccc1Cl)B(O)O,132%
5,CC1(C)CCC(c2ccc(Cl)cc2)=C(CN2CCN(c3ccc(C(=O)NS(=O)(=O)c4ccc(N[C@H](CCN5CCOCC5)CSc5ccccc5)c(S(=O)(=O)C(F)(F)F)c4)cc3)CC2)C1,78.4% (active)
6,C#Cc1cccc(Nc2ncnc3cc(OCCOC)c(OCCO)cc23)c1,140%
7,CC(C)CC(=O)Nc1n[nH]c2c1CN(C(=O)C1CCN(C)CC1)C2(C)C,128%
8,C=CCn1c(=O)c2cnc(Nc3ccc(N4CCN(C)CC4)cc3)nc2n1-c1cccc(C(C)(C)O)n1,107%
9,O=C(O)[C@H](Cc1c[nH]c2ccccc12)N1C(=O)c2ccccc2C1=O,103%
10,O=C(NC1CCNCC1)c1[nH]ncc1NC(=O)c1c(Cl)cccc1Cl,105%
11,CC(C)C[C@H](NC(=O)CNC(=O)c1cc(Cl)ccc1Cl)B1OC(=O)CC(CC(=O)O)(C(=O)O)O1 (some centres undefined),124%

# Same assay, conditions: patient-derived ovarian cancer cells, CellTiter-Glo viability, 144 h; at 0.000305 µM; OCI-P5x cells; with rucaparib 20 µM; hits give low values; 100% = cells with rucaparib alone
row,SMILES,viability
1,CNC(=O)c1ccc(N2C(=S)N(c3ccc(C#N)c(C(F)(F)F)c3)C(=O)C2(C)C)cc1F,81% (active)
2,Cn1cncc1[C@@](N)(c1ccc(Cl)cc1)c1ccc2c(c1)c(-c1cccc(Cl)c1)cc(=O)n2C,102%
3,O=C(O)c1ccc2c(c1)nc(Nc1cccc(Cl)c1)c1ccncc12,103%
4,CC(C)C[C@H](NC(=O)CNC(=O)c1cc(Cl)ccc1Cl)B(O)O,106%
5,CC1(C)CCC(c2ccc(Cl)cc2)=C(CN2CCN(c3ccc(C(=O)NS(=O)(=O)c4ccc(N[C@H](CCN5CCOCC5)CSc5ccccc5)c(S(=O)(=O)C(F)(F)F)c4)cc3)CC2)C1,132%
6,C#Cc1cccc(Nc2ncnc3cc(OCCOC)c(OCCO)cc23)c1,109%
7,CC(C)CC(=O)Nc1n[nH]c2c1CN(C(=O)C1CCN(C)CC1)C2(C)C,101%
8,C=CCn1c(=O)c2cnc(Nc3ccc(N4CCN(C)CC4)cc3)nc2n1-c1cccc(C(C)(C)O)n1,88.3% (active)
9,O=C(O)[C@H](Cc1c[nH]c2ccccc12)N1C(=O)c2ccccc2C1=O,84.4% (active)
10,O=C(NC1CCNCC1)c1[nH]ncc1NC(=O)c1c(Cl)cccc1Cl,89.7% (active)
11,CC(C)C[C@H](NC(=O)CNC(=O)c1cc(Cl)ccc1Cl)B1OC(=O)CC(CC(=O)O)(C(=O)O)O1 (some centres undefined),111%

# Same assay, conditions: patient-derived ovarian cancer cells, CellTiter-Glo viability, 144 h; at 0.000305 µM; OCI-P5x cells; without rucaparib; hits give low values
row,SMILES,viability
1,CNC(=O)c1ccc(N2C(=S)N(c3ccc(C#N)c(C(F)(F)F)c3)C(=O)C2(C)C)cc1F,76.7% (active)
2,Cn1cncc1[C@@](N)(c1ccc(Cl)cc1)c1ccc2c(c1)c(-c1cccc(Cl)c1)cc(=O)n2C,113%
3,O=C(O)c1ccc2c(c1)nc(Nc1cccc(Cl)c1)c1ccncc12,105%
4,CC(C)C[C@H](NC(=O)CNC(=O)c1cc(Cl)ccc1Cl)B(O)O,121%
5,CC1(C)CCC(c2ccc(Cl)cc2)=C(CN2CCN(c3ccc(C(=O)NS(=O)(=O)c4ccc(N[C@H](CCN5CCOCC5)CSc5ccccc5)c(S(=O)(=O)C(F)(F)F)c4)cc3)CC2)C1,120%
6,C#Cc1cccc(Nc2ncnc3cc(OCCOC)c(OCCO)cc23)c1,119%
7,CC(C)CC(=O)Nc1n[nH]c2c1CN(C(=O)C1CCN(C)CC1)C2(C)C,115%
8,C=CCn1c(=O)c2cnc(Nc3ccc(N4CCN(C)CC4)cc3)nc2n1-c1cccc(C(C)(C)O)n1,91.1% (active)
9,O=C(O)[C@H](Cc1c[nH]c2ccccc12)N1C(=O)c2ccccc2C1=O,85.2% (active)
10,O=C(NC1CCNCC1)c1[nH]ncc1NC(=O)c1c(Cl)cccc1Cl,97.4% (active)
11,CC(C)C[C@H](NC(=O)CNC(=O)c1cc(Cl)ccc1Cl)B1OC(=O)CC(CC(=O)O)(C(=O)O)O1 (some centres undefined),113%

# Same assay, conditions: patient-derived ovarian cancer cells, CellTiter-Glo viability, 144 h; at 0.00122 µM; OCI-C5x cells; with rucaparib 10 µM; hits give low values; 100% = cells with rucaparib alone
row,SMILES,viability
1,CNC(=O)c1ccc(N2C(=S)N(c3ccc(C#N)c(C(F)(F)F)c3)C(=O)C2(C)C)cc1F,110%
2,Cn1cncc1[C@@](N)(c1ccc(Cl)cc1)c1ccc2c(c1)c(-c1cccc(Cl)c1)cc(=O)n2C,118%
3,O=C(O)c1ccc2c(c1)nc(Nc1cccc(Cl)c1)c1ccncc12,119%
4,CC(C)C[C@H](NC(=O)CNC(=O)c1cc(Cl)ccc1Cl)B(O)O,112%
5,CC1(C)CCC(c2ccc(Cl)cc2)=C(CN2CCN(c3ccc(C(=O)NS(=O)(=O)c4ccc(N[C@H](CCN5CCOCC5)CSc5ccccc5)c(S(=O)(=O)C(F)(F)F)c4)cc3)CC2)C1,12.7% (active)
6,C#Cc1cccc(Nc2ncnc3cc(OCCOC)c(OCCO)cc23)c1,113%
7,CC(C)CC(=O)Nc1n[nH]c2c1CN(C(=O)C1CCN(C)CC1)C2(C)C,108%
8,C=CCn1c(=O)c2cnc(Nc3ccc(N4CCN(C)CC4)cc3)nc2n1-c1cccc(C(C)(C)O)n1,122%
9,O=C(O)[C@H](Cc1c[nH]c2ccccc12)N1C(=O)c2ccccc2C1=O,126%
10,O=C(NC1CCNCC1)c1[nH]ncc1NC(=O)c1c(Cl)cccc1Cl,116%
11,CC(C)C[C@H](NC(=O)CNC(=O)c1cc(Cl)ccc1Cl)B1OC(=O)CC(CC(=O)O)(C(=O)O)O1 (some centres undefined),107%
